Data on 27 compounds can be found in the supplement of paper PMC12067926.

A number with no mark means an inactive call.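 The calls were made as follows: active = growth AUC significantly below the DMSO wells by Dunnett test; inactive = the rest.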

In this assay the test system is Bacillus 1 (Bacillus foraminis). Put plainly: relative growth (AUC of 72 h growth curve relative to DMSO control, dAUC) (ratio); higher = more growth (less inhibition), active = hit call of the paper. The settings on record: 20 µM. On the procedure:
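Environmental bacterial isolates (Iceland stream sediment and Silwood Park soil) and whole stream-sediment communities were grown in LB from a 1:100 dilution with each pesticide at 20 µM (1% DMSO). A600 was read hourly for 72 h and the area under a spline-fitted growth curve (AUC) was computed. dAUC is the mean AUC of 3 biological replicates divided by the mean AUC of the DMSO controls. Significance was tested by Dunnett's test against the DMSO control.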
As for `N#CC(CCc1ccc(Cl)cc1)(Cn1cncn1)c1ccccc1` (configuration not stated), the relative growth was 0.836. To `CNC(=O)CSP(=S)(OC)OC` belongs 0.911; to `N#Cc1nn(-c2c(Cl)cc(C(F)(F)F)cc2Cl)c(N)c1[S+]([O-])C(F)(F)F` (configuration not stated), 1.01; to `Cc1c(COC(=O)[C@@H]2[C@H](/C=C(\Cl)C(F)(F)F)C2(C)C)cccc1-c1ccccc1` (racemic), 0.976. Then `CC(C)(C)[C@@H](O)[C@H](Oc1ccc(Cl)cc1)n1cncn1`, with 1.03. Then `COC(=O)N(C(=O)N1CO[C@@]2(C(=O)OC)Cc3cc(Cl)ccc3C2=N1)c1ccc(OC(F)(F)F)cc1`, with 1; and `Cc1nc(N(C)C)nc(OC(=O)N(C)C)c1C`, with 0.959. As to `O=C(Nc1ccc(F)cc1F)c1cccnc1Oc1cccc(C(F)(F)F)c1`, the relative growth is 1.07. For `COc1cc(C)c(C(=O)c2c(OC)ccc(Br)c2C)c(OC)c1OC`, the relative growth is 1.03. With `O=C(NC(=O)c1c(F)cccc1F)Nc1ccc(Cl)cc1`, the relative growth was 1.05. Consider `CC(C)NC(=O)N1CC(=O)N(c2cc(Cl)cc(Cl)c2)C1=O`, for which the relative growth was 0.928.

`Fc1ccc(Oc2ccnc3cc(Cl)cc(Cl)c23)cc1`: the relative growth is 1.04. To `CC1COC(Cn2cncn2)(c2ccc(Oc3ccc(Cl)cc3)cc2Cl)O1` (configuration not stated) belongs 1.11; to `COCc1cnc(C2=NC(C)(C(C)C)C(=O)N2)c(C(=O)O)c1` (configuration not stated), 0.985; to `CCNc1nc(Cl)nc(NC(C)C)n1`, 0.997. As to `Oc1ccccc1-c1ccccc1`, the relative growth is 0.868. Take `CCC(C)c1ccccc1OC(=O)NC` (configuration not stated): the relative growth is 1.07. `CCc1cnc(C2=NC(C)(C(C)C)C(=O)N2)c(C(=O)O)c1` (configuration not stated): the relative growth is 1.11. On to `CC1(C)C(C=C(Cl)Cl)C1C(=O)OC(C#N)c1ccc(F)c(Oc2ccccc2)c1` (configuration not stated), for which the relative growth is 0.94.

As to `CCCN(CCOc1c(Cl)cc(Cl)cc1Cl)C(=O)n1ccnc1`, the relative growth was 1.07. To `O=[N+]([O-])/N=C1\NCCN1Cc1ccc(Cl)nc1` belongs 1.06; to `Clc1ccc(C(c2ccc(Cl)cc2)C(Cl)(Cl)Cl)cc1`, 1.06. For the compound `CC1(C)C(C(=O)OC(C#N)c2cccc(Oc3ccccc3)c2)C1(C)C` (configuration not stated), the relative growth was 0.917.

In the case of `CC(C)N1C(=O)N(c2ccccc2)CS/C1=N\C(C)(C)C`, the relative growth was 1.04. Then `COP(=O)(OC)OC=C(Cl)Cl`, with 0.941; and `Cc1cc(C)c(C2=C(OC(=O)CC(C)(C)C)C3(CCCC3)OC2=O)c(C)c1`, with 0.993; and `CC[C@H]1CCC[C@H](O[C@H]2CC[C@H](N(C)C)[C@@H](C)O2)[C@@H](C)C(=O)C2=C[C@@H]3[C@@H](C=C(C)[C@@H]4C[C@@H](O[C@@H]5O[C@@H](C)[C@H](OC)[C@@H](OC)[C@H]5OC)C[C@@H]34)[C@@H]2CC(=O)O1.CC[C@H]1CCC[C@H](O[C@H]2CC[C@H](N(C)C)[C@@H](C)O2)[C@@H](C)C(=O)C2=C[C@H]3[C@@H]4C[C@H](O[C@@H]5O[C@@H](C)[C@H](OC)[C@@H](OC)[C@H]5OC)C[C@H]4C=C[C@H]3C2CC(=O)O1`, with 1.04.
